High-throughput results (PubChem)
Shown are actives, neighbours in structure and some others; about 8.9% of the full set was active somewhere.
IMPase inh = IMPase inhibition in cells; CHO-M1 cells, IP1 accumulation, HTRF TR-FRET ratio; inhibition (IP1 accumulation), % at 46.1 µM; 120,000 tested, under 10 active; active = well fitted curve in the direction sought with a large enough effect in the signal ratio, not every such curve was filed as active; inconclusive = small, poorly fitted or top-dose-only effect, or a change in a side signal; inactive = no such curve, though single readings can be large or run the other way; the % refers to the signal ratio;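 also: cells stimulated with carbachol in lithium chloride buffer; plate controls were DMSO basal wells for no effect and reference inhibitor wells for full effect; higher means more IMPase inhibition seen as more IP1 and lower FRET ratio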
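Measured: the HTRF emission ratio (665/620 nm) plus the 620 nm donor channel, each fitted to the Hill equation to give AC50. Cells were CHO-M1 given compounds up to 46 uM and a 30 min carbachol stimulation at 37C.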
NPSR antagonist = blocks cAMP signaling of the human neuropeptide S receptor; Q6W5P4; CHO-NPSR cells, cAMP TR-FRET, antagonist mode; Potency, µM (doses to about 38.3 µM), for the others: top-dose activity change, negative = inhibition, usual class: inhibitors; actives 1% (n = 220,000); AID 1461; also: potency is read from the fitted curve at half-maximal effect; nearly all actives have a fitted effect of over 50% in size
Target sequence (Q6W5P4 whole entry, looked up): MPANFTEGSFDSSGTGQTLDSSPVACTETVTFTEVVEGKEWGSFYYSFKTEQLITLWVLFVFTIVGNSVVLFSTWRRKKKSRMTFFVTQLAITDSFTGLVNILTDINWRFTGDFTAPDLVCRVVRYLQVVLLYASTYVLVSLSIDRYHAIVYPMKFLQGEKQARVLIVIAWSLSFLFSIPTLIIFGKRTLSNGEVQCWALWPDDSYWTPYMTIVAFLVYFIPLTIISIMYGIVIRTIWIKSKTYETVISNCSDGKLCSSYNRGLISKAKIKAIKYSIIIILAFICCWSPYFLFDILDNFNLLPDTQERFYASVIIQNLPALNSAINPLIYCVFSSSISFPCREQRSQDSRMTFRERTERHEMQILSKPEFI
ALDH1A1 block = blocks purified human ALDH1A1 activity. P00352. Purified ALDH1A1, NADH fluorescence, propionaldehyde substrate. Potency, µM (series often up to 75.3 µM), inactives show top-dose activity, negative = inhibition, usual class: inhibitors. actives 7.3% (n = 220,000). AID 1030; active = well fitted inhibition curve with a large enough effect, not every such curve was filed as active; inconclusive = small, poorly fitted or top-dose-only effect, or another doubt; inactive = no such curve, though single readings can be large or run the other way;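 also: potency is read from the fitted curve at half-maximal effect; plate controls were no enzyme wells and a reference inhibitor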
ALOX12 inhib = 12-hLO (ALOX12) enzyme inhibition; P18054; purified 12-hLO, xylenol orange hydroperoxide absorbance; Potency, µM (doses to about 57.1 µM), for inactives: at the top dose activity change, negative = inhibition, hits mostly inhibitors; actives 0.12% (n = 150,000); AID 1452; also: potency is read from the fitted curve at half-maximal effect; nearly all actives have a fitted effect of over 55% in size
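Xylenol orange chromogenic assay: hydroperoxide from 12hLO oxidises Fe(II), giving red-shifted Fe(III)-XO absorbance. Conditions: 150 nM enzyme, 40 uM arachidonic acid, 25 mM Hepes pH 7.0, 0.01% Triton X-100, 30 min, room temperature.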
HPGD inh = inhibitors of human 15-hydroxyprostaglandin dehydrogenase (HPGD); actives 4.3% (n = 150,000); purified HPGD, NADH fluorescence kinetic, PGE2 substrate; Potency, µM, for inactives: top-dose activity change, negative = inhibition, actives largely listed as inhibitors; P15428; active = well fitted inhibition curve with a large enough effect, not every such curve was filed as active; inconclusive = small, poorly fitted or top-dose-only effect, or another doubt; inactive = no such curve, though single readings can be large or run the other way; also: potency is read from the fitted curve at half-maximal effect
Target sequence (P15428 whole entry, looked up): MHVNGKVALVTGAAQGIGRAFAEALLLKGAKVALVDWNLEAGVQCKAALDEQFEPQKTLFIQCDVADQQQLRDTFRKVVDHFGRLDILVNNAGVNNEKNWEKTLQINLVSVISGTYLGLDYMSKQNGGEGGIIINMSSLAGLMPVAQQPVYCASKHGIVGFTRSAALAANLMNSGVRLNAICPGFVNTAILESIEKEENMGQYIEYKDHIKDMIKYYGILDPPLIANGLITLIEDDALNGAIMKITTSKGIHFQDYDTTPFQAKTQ
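20 nM HPGD preincubated 15 min at room temperature with compound in 50 mM Tris-HCl pH 8, 0.01% Tween 20. Started with 1 mM NAD+ and 30 uM prostaglandin E2; NADH fluorescence (360/450 nm) read 5 times over 30-s intervals, last minus first.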
IMPase Li inh = IMPase inhibition in cells with lithium potentiation | AID 1457 | CHO-M1 cells, IP1 TR-FRET (IP-One), carbachol + lithium | actives 0.35% (n = 210,000) | Potency, µM (series often up to 59.4 µM), for the others: top-dose activity, negative = IMPase inhibition, usual class: inhibitors;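 also: IP1 builds up when IMPase is blocked and the TR-FRET signal falls; potency is read from the fitted curve at half-maximal effect; plate controls were basal vehicle for no effect and high inhibitor control for full effect; nearly all actives have a fitted effect of over 50% in size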
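Steps: plate 2000 CHO-M1 cells per well and culture 16–30 h; add compound and lithium; incubate 30 min, 37C; add d2-IP1 tracer and Eu cryptate anti-IP1 antibody in lysis buffer; read after 10 min at room temperature.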
* hit, by the source's call; ? = inconclusive; . = no result given; [ ] = remark or other dose. Unless noted, calls follow the shape of the dose curve; as a rule, active = well fitted curve in the direction sought with a large enough effect; inconclusive = small, poorly fitted or top-dose-only effect, or another doubt; inactive = no such curve, though single readings can be large; an effect the other way counts as inactive or inconclusive. Unless noted, % is scaled to controls: 0 for no effect and ±100 for the full control effect.

SMILES	IMPase inh	NPSR antagonist	ALDH1A1 block	ALOX12 inhib	HPGD inh	IMPase Li inh
O=C1CC(C(=O)Nc2ccc(Cl)cc2)n2ncnc2N1 (stereo not drawn)	.	9.5%	-9.2%	.	.	0.9%
CCOC(=O)c1cc(C)[nH]c(=S)c1C#N	-0.4	-2.6%[46.1 µM]	20µM*	-7.3%	-13.6%	-0.4%[38.3 µM]
COc1ccc(Sc2ccc(/C=C3\C(=O)NN(c4ccccc4)C3=O)o2)cc1	.	-53.7%	?	?	15.8µM*	-0.2%
O=S(=O)(c1ccc(S(=O)(=O)N(Cc2cccs2)CC2CCCO2)cc1)N1CCCCC1 (stereo not drawn)	7.3	-27.1%[46.1 µM]	7.94µM*	0.6%	-3.9%	27.8%[38.3 µM]
COc1cccc(OCC(=O)Nc2ccccc2NC(C)=O)c1	5.7	-3.9%[46.1 µM]	?	4.3%	-5.4%	-4.7%[38.3 µM]
CC1(C)CC(=O)c2c(noc2-c2ccccc2)C1	0.0	?	?	-1.3%	22.4µM*	6.8%[38.3 µM]
NC1=NC(=O)/C(=C\c2ccc(O)c([N+](=O)[O-])c2)S1	.	-15.8%	-16.4%	.	.	28.5%
O=C(Nc1ccc(Cl)cn1)c1ccc(-c2cc(Cl)ccc2Cl)o1	-5.6	?	17.8µM*	-6.9%	.	.
O=C(NCc1ccco1)c1cccc(NS(=O)(=O)c2cccc(F)c2)c1	.	2.4%	?	-0.7%	-0.2%	-6.7%
O=C1/C(=C/c2ccccc2O)SC(=S)N1Cc1cccnc1	.	11.4%	7.51µM*	-1.4%	2.82µM*	-5.2%
CC(C)N(C(=S)NC1CC2CCC1C2)c1ccccc1 (stereo not drawn)	.	-40.2%	-2.0%	.	.	10.8%
C/C(=N\NC(=O)CNc1ccccc1Cl)C(C)(C)C	1.0	-6.1%[46.1 µM]	-0.2%	-4.9%	-4.1%	-8.6%[38.3 µM]
CN(Cc1ccccc1)C(=O)CN1C(=O)C2C3C=CC(C3)C2C1=O (stereo not drawn)	-5.4	4.1%[46.1 µM]	-4.3%	3.8%	-14.0%	6.7%
O=S(=O)(CCN(CCS(=O)(=O)C(F)(F)F)CC1CCCO1)C(F)(F)F (stereo not drawn)	2.7	-7.1%[46.1 µM]	7.08µM*	0.7%	-13.0%	-9.6%[38.3 µM]
Cc1cc(=O)oc2cc(OC(=O)CCN3C(=O)c4ccccc4C3=O)ccc12	-20.7	-14.0%[46.1 µM]	?	-10.5%	?	8.91µM*
Oc1ccc(-c2cnns2)c(O)c1	.	4.6%	25.1µM*	-14.7%	2µM*	3.8%
Cc1ccc(-c2cc(C(=O)N/N=C/c3ccco3)n[nH]2)s1	.	-13.9%	0.7%	-7.7%	-5.9%	3.6%
CCN1C(=O)[C@H]2[C@H]3[C@H](O)[C@H](O)C/C(=N/OCC(C)C)[C@H]3CC[C@@H]2C1=O	.	.	0.3%[13.5 µM]	.	.	.
CCC(=O)N=c1n(C)c2ccccc2n1CCOc1ccccc1	.	12.6%	5.01µM*	4.2%	-6.7%	-1.8%
Cc1ccc(-c2c(C#N)c(N)n3c(nc4ccccc43)c2C#N)cc1	0.3	-7.5%[46.1 µM]	18.9µM*	-5.7%	?	-22.7%
CCN(CC)S(=O)(=O)c1ccc(-c2nnc(SCC(=O)Nc3ccc(OC)cc3)o2)cc1	-11.3	-11.0%[46.1 µM]	-3.9%	-2.2%	-15.4%	6.3%
CCOc1cccc(C(=O)NC(=S)Nc2cccc(NC(=O)c3ccccc3Cl)c2)c1	.	-12.0%	1.41µM*	?	-26.6%	-13.4%
O=C(COC(=O)C1CC(=O)N(Cc2ccco2)C1)c1ccc(OC(=O)c2ccco2)cc1 (stereo not drawn)	4.7	-18.9%[46.1 µM]	1.58µM*	-2.4%	17.8µM*	-4.8%
O=C(C[n+]1ccc(C(=O)c2ccccc2)cc1)Nc1ccc(C(F)(F)F)cc1	.	-10.8%	2.4%	.	.	17.7%
CCn1c2ccc(/C(C)=N\O)cc2c2cc(/C(C)=N\O)ccc21	?	-11.8%[46.1 µM]	-1.9%	-7.9%	2.82µM*	4.2%[38.3 µM]
CCN(CC)S(=O)(=O)c1ccc2nc(NC(=O)c3ccco3)sc2c1	.	-22.5%	-13.9%	.	.	-5.1%
CCOC(=O)C1CCCCN1Cc1cc(OC)ccc1OC (stereo not drawn)	4.5	-12.6%[46.1 µM]	15.8µM*	-5.2%	-5.4%	-4.2%[38.3 µM]
